# Compounds without any hit were thinned out: in the full panel of roughly 83,000, 20% have a hit.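 Assay: single dose, 48 h. Readout: percent growth (0 = no net growth; negative = cell death). Active: <10.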 Values without a mark were called inactive. The source made the active and inactive calls.
# Test system: HL-60(TB) leukemia
# Test: NCI-60 one-dose screen, 48 h (100 = growth as untreated, 0 = no growth, -100 = all killed)
# Details: 10 µM unless noted
# Experimental: Growth inhibition of the HL-60(TB) human tumor cell line is measured as a screen for anti-cancer activity. Cells are grown in 96 well plates and exposed to the test compound for 48 hours. Compounds are tested at a single concentration, which is 10^-5 M for most compounds. The reported endpoint is percent growth (GI% or GIPRCNT), where numbers from 0 - 100% represent growth inhibition, and numbers from -100% - 0 represent cell death. For example, a value of 40 represents 60% growth inhibition. A value of 0 means no net growth occurred over the course of the experiment. A value of -40 indicates 40% of cells at the beginning of the experiment died by the end of the experiment. A value of -100 means all cells are dead at the end of the experiment.
# NCI-60 Human Tumor Cell Lines Screen was performed using the standard one-dose NCI protocol, which is described in more detail at https://dtp.cancer.gov/discovery_development/nci-60/default.htm.
# Compounds with GIPRCNT values below 10 were considered active. Activity score was based on GIPRCNT using the following formula: […]
# Score is 0 for GIPRCNT values of 100 or above, 50 for GIPRCNT values of 0, and 100 for GIPRCNT values of -100.
row,SMILES,growth
1,CNC(=O)c1c(NC(=O)c2ccc(F)cc2F)sc2c1CCC(=O)C2,-12.6% (active)
2,CCOC(=O)c1c(NCC(=O)Nc2ccc(Br)cc2)sc2c1CCCC2,28.9%
3,CCOC(=O)c1cccc(NC2=C(Cl)C(=O)c3nc(C)ccc3C2=O)c1,42%
4,Cc1ccccc1Nc1nc(SC(C)C)nc(-c2ccccc2)c1C#N,94.1%
5,O=C(/C=C/c1csc(Br)n1)NO,-36.2% (active)
6,CS(=O)c1nccc(-c2c(-c3ccc(F)c(OCc4ccccc4)c3)nc3sccn23)n1 (stereo not given),-6.35% (active)
7,CC(=O)c1cc(C(=O)N2c3ccccc3Sc3ccccc32)n2c1ccc1ccccc12,14%
8,Cc1ccc(S(=O)(=O)N(CC[C@@H]2C[C@H]2c2cc3ccccc3o2)S(=O)(=O)c2ccc(C)cc2)cc1,64.6%
9,CC1(C)CC[C@]2(C(=O)O)CC[C@]3(C)C(=CCC4[C@@]5(C)C[C@@H](O)[C@@H]6OC(c7ccccc7O)OC[C@@]6(C)C5CC[C@]43C)C2C1 (stereo not given in full),38%
10,C=CCSc1ccc2c(c1)C(N1CCNCC1)=Nc1ccccc1O2,25.6% [8.25 µM]
11,CNC(=O)c1cc(Oc2ccc3nc(NC(=O)c4ccc(CN5CCN(C)CC5)c(C(F)(F)F)c4)sc3c2)ccn1,11.3%
12,O=C(CCCCCCN1CC(=O)N2[C@@H](c3cccc(Cl)c3)c3[nH]c4ccccc4c3C[C@H]2C1=O)NO,8.21% (active)
13,CCC1=Cc2c(OC)cccc2OC12C=Cc1c(OC)cccc1O2 (stereo not given),-6.34% (active)
14,COc1cc(/C=C2\C(=O)Nc3ccccc32)ccc1OCc1ccc(Cl)cc1,113%
15,O=C(CN1C(=O)CSC1=O)Nc1ccc(C(=O)/C=C/c2cc3ccccc3nc2Cl)cc1,71.9%
16,C#CCN(C)CCCOc1ccc(NC(=O)CCCCCCC(=O)NO)cc1Cl,12.1%
17,C#CCn1cc(/C=N/Nc2nc(-c3ccc(Br)cc3)cs2)c2ccccc21,107%
18,O=C(CSc1nnc(-c2ccc(Cl)cc2)n1-c1ccccc1)Nc1ccc(Cl)cc1,79.8%
19,COc1cc2cc(Oc3ccc(NC(=O)c4cc(C(F)(F)F)cc(C(F)(F)F)c4)cc3)c(C)nc2cc1OCCN1CCOCC1,89.4%
20,COc1cc(-c2nn(C(C)(C)C)cc2-c2ccnc(NCCCNS(=O)(=O)c3ccccc3)n2)ccc1Cl,103%

row,SMILES,growth
1,O=C(CSc1nccc(=O)[nH]1)Nc1ccc(-c2nc3ccccc3[nH]2)cc1,115%
2,Clc1ccc(CSc2nnc(-c3ccc(Cl)cc3)n2-c2ccccc2)cc1,90.9%
3,CS(=O)(=O)c1nccc(-c2c(-c3ccc(F)c(OCCc4ccc(F)cc4)c3)nc3sccn23)n1,-12.1% (active)
4,O=C(COc1ccc(/C=C2\C(=O)Nc3ccc(F)cc32)cc1)Nc1ccccc1,95.9%
5,Clc1ccc(-c2csc(N/N=C/c3nc4ccccc4n3C3CC3)n2)cc1,107%
6,COC(=O)CCCNCCCn1ccc2cc(NCc3cccc(-c4ccccc4)c3C)ccc21,16.7%
7,COc1ccccc1N1CCN(C2=C(Cl)C(=O)c3ncccc3C2=O)CC1,12.5%
8,COc1cc2cc(Oc3ccc(NC(=O)c4cccc(C(F)(F)F)c4)cc3)c(C)nc2cc1OCCN1CCCCC1,-51.6% (active)
9,O=C(O)CC1CCN(c2ccc3nnc(Cl)n3n2)CC1,104%
10,C#Cc1cc(OC)c(C(=O)Nc2ccc(F)cc2C(=O)Nc2cccc(S(=O)(=O)C(F)(F)F)c2)cn1,-51.6% (active)
11,Nc1ncc(-c2ccc3ncnc(NCc4ccccc4)c3c2)cn1,44.1%
12,C/C(=C(/C)C1CC1CCNC1CCC(NC(=O)OC(C)(C)C)CC1)c1ccccc1 (stereo not given),56.6%
13,CCn1c2ccccc2c2cc(-n3nncc3-c3ccccc3)ccc21,3.73% (active)
14,COc1c(N2CC3CCCNC3C2)c(F)cc2c(=O)c(C(=O)N/N=C/c3c[nH]c4ccccc34)cn(C3CC3)c12 (stereo not given),94.4%
15,O=C(/C=C/c1ccccc1)c1cccc(O)c1,87.5%
16,CCCCCc1ccc(S(=O)(=O)Nc2cc(-c3csc(NC(=O)CN4CCN(C)CC4)n3)ccc2N2CCN(C)CC2)cc1,-48.8% (active)
17,CCNC(=O)Oc1ccc(/C(=C(/C)c2ccc(OC)cc2)c2ccc(OCCN3CCCCCC3)cc2)cc1,22.5%
18,CN(C)CCN(C)c1ccc2ncc(C#Cc3cncc(C(=O)Nc4ccc(CN5CCN(C)CC5)c(C(F)(F)F)c4)c3)n2n1,36.5%
19,CC(C)(C)Nc1nc2c(OCCc3ccccc3)cccn2c1-c1ccc(O)cc1,-9.89% (active)
20,CC(=O)OC[C@]12CC[C@@H](C(=O)/C=C/c3cccnc3)[C@@H]1[C@H]1CC[C@@H]3[C@@]4(C)CC[C@H](OC(C)=O)C(C)(C)[C@@H]4CC[C@@]3(C)[C@]1(C)CC2,-15.1% (active)

# Reference: PubChem BioAssay (NCI)
